In PubChem BioAssay (NCI):
About 79,000 compounds went through this panel and 15% of them were active in at least one assay; those are over-represented in the sample as a whole. Activity calls are given as the source filed them. Rule as the data show it: active = growth inhibition above about 70%; inactive = the rest. *1 amine or outer side, *2 acyl side, *3 side chain or, on linkers, in order; H or OH if unused. Where a SMILES comes first, the peptide text is derived from it. Bridges are numbered along the chain shown (N, C = ends). Roman numbers before positions name the chains, in order. [ ]: non-standard residue; d: D form. Actinocin(1to9) = Cc1c2oc3c(C)ccc(C(=O)[*:2])c3nc-2c(C(=O)[*:1])c(N)c1=O; NMeV = CN[CH](C(=O)O)C(C)C; Aze = O=C(O)[CH]1CCN1; Sar = CNCC(=O)O

Key:
[1] = NCI Yeast Anticancer Drug Screen. Data for the rad50 strain (AID 155);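 also: 0% = growth of vehicle-only cultures of the same strain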; settings: S. cerevisiae rad50 strain growth inhibition; at 50.0 µM; hits give high values
In short: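 Cells are treated with compound, grown, and their growth is then scored against vehicle-only cultures of the same repair-deficient yeast strain.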

[2] = NCI Yeast Anticancer Drug Screen. Data for the mec2-1 strain (AID 157); settings: S. cerevisiae mec2-1 strain, at 50.0 µM, hits give high values
In short: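 Vehicle-treated cultures served as reference for growth inhibition of compound-exposed mec2-1 yeast.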

[3] = NCI Yeast Anticancer Drug Screen. Data for the sgs1 mgt1 strain (AID 161);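 also: 0% = growth of cultures given vehicle only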; settings: S. cerevisiae sgs1 mgt1 strain, at 50.0 µM, hits give high values
In short: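 Inhibition of yeast growth, normalised to vehicle-treated controls, is reported for a strain bearing genetic alterations in DNA damage repair.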

[4] = NCI Yeast Anticancer Drug Screen. Data for the cln2 rad14 strain (AID 165);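 also: 0% = growth equal to vehicle treated cultures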; settings: S. cerevisiae cln2 rad14 strain, at 50.0 µM, hits give high values
In short: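 Each compound was tested on cln2 rad14 yeast. Inhibition of growth was calculated against vehicle-exposed controls.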

[5] = NCI Yeast Anticancer Drug Screen. Data for the bub3 strain (AID 167); settings: S. cerevisiae bub3 mutant strain, at 50.0 µM, hits give high values
In short: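 Part of a panel of yeast mutants defective in DNA damage repair or cell cycle regulation. Each strain is grown with compound, and inhibition is calculated relative to solvent-treated cultures.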

[6] = NCI Yeast Anticancer Drug Screen. Data for the mlh1 rad18 strain (AID 175); settings: S. cerevisiae mlh1 rad18 strain growth inhibition; at 50.0 µM; hits give high values
In short: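 Vehicle-treated cultures served as the reference for growth inhibition in a yeast strain carrying DNA damage repair alterations exposed to each compound.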

Measured: growth inhibition

COc1ccc(C(=O)CC(Sc2ccccc2N)c2ccc(OC)cc2)cc1 (stereo not given)
inactive: [1] -16.6% | [2] -17.9% | [3] 8.95% | [4] -10% | [5] 6.3% | [6] -7.3%

CCN(CC)c1nc2c(c(=O)n(C)c(=O)n2C)n1CCCNCC(O)c1ccc(O)c(O)c1 (stereo not given)
inactive: [1] -15.7% | [2] -16.4% | [3] -30.9% | [4] -47.1% | [5] -1.85% | [6] -31.5%

Cc1ccccc1S(=O)(=O)Nn1cnc2ccc(S(=O)(=O)Nc3ccc(Cl)cc3)cc2c1=O
inactive: [1] 40.1% | [2] 0.25% | [3] 40.6% | [4] 6.95% | [5] 23.9% | [6] 30.1%

N=c1c2ccccc2c2ccccc2n1O
inactive: [1] 2.15% | [2] -5.05% | [3] -19.1% | [4] -11.4% | [5] -5.75% | [6] -19.4%

O=S1(=O)C(c2ccccc2Cl)=C(O)C(O)=C1c1ccccc1Cl
inactive: [1] -0.6% | [2] -35.4% | [3] 5.05% | [4] 6% | [5] -2.1% | [6] 11.2%

CC(=O)Nc1cccc(/C=C/c2ccc([N+](=O)[O-])cc2)c1
inactive: [1] 52.8% | [2] 42.6% | [3] 53% | [4] 32.5% | [5] 46.4%
active: [6] 89.2%

CCCCCCc1ccccn1
inactive: [1] 4.6% | [2] 9.3% | [3] 9.6% | [4] -1.6% | [5] -1.4% | [6] 17.8%

CN1C(NC(=O)C(C)(C)O)C(C)(C)C(C)(C)C1NC(=O)C(C)(C)O (stereo not given)
inactive: [1] 27.9% | [2] 2% | [3] 42.3% | [4] 6.8% | [5] 26.8% | [6] 29.6%

CCS(=O)c1ncc2cnccn12 (stereo not given)
inactive: [1] 2.35% | [2] 1.3% | [3] 15.4% | [4] -17.8% | [5] 8.3% | [6] -18.8%

Cc1ccc(CNC(=O)C2CCCCC2C(=O)O)cc1 (stereo not given)
inactive: [1] 6.65% | [2] 21.7% | [3] 6.95% | [4] 10.4% | [5] 27.9% | [6] -16.1%

COC(=O)C1C(C)C1c1ccc2c(c1)OCO2 (stereo not given)
inactive: [1] 2.65% | [2] 2.05% | [3] -0.7% | [4] -3.7% | [5] -0.7% | [6] -25.5%

CCNc1nnc(N=Nc2ccccc2)s1
inactive: [1] 0.5% | [2] 12.8% | [3] 13.4% | [4] -2% | [5] 7.55% | [6] 3.65%

COc1ccc(C(C)(O)c2cc3ccccc3n2S(=O)(=O)c2ccccc2)cc1 (stereo not given)
inactive: [1] -8.95% | [2] -12.3% | [3] -0.9% | [4] -14.3% | [5] 0.75% | [6] 18.4%

O=C1CCC2(C=Nc3ccccc32)C2Cc3ccccc3N12 (stereo not given)
inactive: [1] -27.3% | [2] -11.8% | [3] -6.8% | [4] 3.75% | [5] 8.05% | [6] -29.7%

c1ccc(CCC2OCC(c3ccccc3)O2)cc1 (stereo not given)
inactive: [1] -21.9% | [2] 18.6% | [3] -3.2% | [4] -35.9% | [5] 58.8% | [6] -2.05%

C1#CCSCC#CCSC1
inactive: [1] 14.2% | [2] 3.4% | [3] 11.1% | [4] 24.2% | [5] 40% | [6] 24%

C[n+]1c(/C=C\c2ccc(O)cc2)cc(C(N)=O)c2ccccc21
inactive: [1] 19.2% | [2] 11.8% | [3] 17.1% | [4] 2.6% | [5] 3.65% | [6] 7.7%

CSc1nc(Cl)nc2c1nc(SC)n2-c1ccccc1
inactive: [1] -8.4% | [2] 7.95% | [3] -0.45% | [4] -8.95% | [5] 16.5% | [6] -15%

Cc1ccc(S(=O)(=O)N2CCSCCN(S(=O)(=O)c3ccc(C)cc3)CCN(S(=O)(=O)c3ccc(C)cc3)CC2)cc1
inactive: [1] 5.7% | [2] -2.7% | [3] 0.2% | [4] -19.9% | [5] -18.7% | [6] -18.4%

CC(=O)C1C(=O)C(=O)N(CCN2C(=O)C(=O)C(C(C)=O)C2=O)C1=O (stereo not given)
inactive: [1] -12.4% | [2] -0.8% | [3] 0.95% | [4] -26.2% | [5] -5.9% | [6] 0.75%

CN(C)CC1CCC/C(=C\c2ccc(N(C)C)cc2)C1=O (stereo not given)
inactive: [1] -18.6% | [2] -44.9% | [3] -9.85% | [4] 12.2% | [5] 6.2% | [6] -34.3%

Cc1ccc(/C=C2\CCCC(C(NO)c3ccc(C)cc3)C2=NO)cc1 (stereo not given)
inactive: [1] -10.9% | [2] -20.2% | [3] 3.1% | [4] 1.2% | [5] -6.6% | [6] -9.25%

CC12CCC(=O)[C@@]1(C)CCCC2=O (stereo not given in full)
inactive: [1] -13% | [2] 5% | [3] -23.1% | [4] 6.8% | [5] -6.9% | [6] 5.05%

O=C(CC(=O)N1N=C(n2ccc3ccccc32)CC1c1ccccc1)Nc1ccccc1Cl (stereo not given)
inactive: [1] -13.6% | [2] -13.8% | [3] -3.5% | [4] 29.7% | [5] -2.1% | [6] 5.45%

O=C1CC(=O)N(CCc2ccccc2)S(=O)(=O)N1CCc1ccccc1
inactive: [1] -8.9% | [2] -21.4% | [3] -14.2% | [4] 30.4% | [5] -15.2% | [6] -32.8%

S=P(c1ccccc1)(c1ccccc1)C(P(c1ccccc1)c1ccccc1)P(c1ccccc1)c1ccccc1
inactive: [1] 47.9% | [2] 49.9% | [3] 46.1% | [4] 49.7% | [5] 33.5% | [6] 62%

CCCCSCC(O)c1ccccc1 (stereo not given)
inactive: [1] -8.85% | [2] -19.1% | [3] -24.5% | [4] -44.1% | [5] 9% | [6] -2.2%

CCOC(=O)C1CN(CCc2ccccc2)CCC1=O (stereo not given)
inactive: [1] 30.9% | [2] -8.65% | [3] 32.1% | [4] 16.5% | [5] 42.8% | [6] 31.8%

COC(=O)[C@]1(C)CCC[C@]2(C)C3=C[C@@H](O)[C@@]4(C(C)C)O[C@H]4[C@]3(O)CC[C@@H]12
inactive: [1] -17.9% | [2] -29.3% | [3] -9.15% | [4] -2.7% | [5] -8.25% | [6] -26.6%

Cc1c2oc3c(C)ccc(C(=O)NC4C(=O)NC(C(C)C)C(=O)N5CCCC5C(=O)N(C)CC(=O)N(C)C(C(C)C)C(=O)OC4C)c3nc-2c(C(=O)NC2C(=O)NC(C(C)C)C(=O)N3CCC3C(=O)N(C)CC(=O)N(C)C(C(C)C)C(=O)OC2C)c(N)c1=O (stereo not given) (I: TV[Aze][Sar][NMeV] / II: TVP[Sar][NMeV]; ester I:1-I:C, II:1-II:C; linker I:N-II:N via Actinocin(1to9); configuration not given here)
active: [1] 90.3% | [2] 92.2% | [3] 92.5% | [4] 86.8% | [5] 89% | [6] 90%

CC1CNC(=S)SSC(=S)N1 (stereo not given)
inactive: [1] 35.8% | [2] 26.5% | [3] 20.9% | [4] 32.7% | [5] 14.1% | [6] 27.7%

Nc1cc2c(C3OC(CO)C(O)C3O)[nH]nc2c(=S)[nH]1 (stereo not given)
inactive: [1] 40.8% | [2] 7.05% | [3] 15.5% | [4] 20.4% | [5] 8.15% | [6] 24.1%

CCCC(=O)NC(Nc1cc(C)ccn1)(C(=O)OCC)C(F)(F)F (stereo not given)
inactive: [1] -4.85% | [2] 8.5% | [3] 9.1% | [4] 7.4% | [5] 15.8% | [6] -31.9%

CCn1c2ccccc2c2cc(/C=N/N=C/c3ccc4c(c3)c3ccccc3n4CC)ccc21
inactive: [1] -17.8% | [2] 5.15% | [3] -11.6% | [4] -13.7% | [5] -1.8% | [6] -18.9%

CCN(c1ccccc1)c1nsc(Cl)n1
inactive: [1] -3.25% | [2] -10.8% | [3] -15.9% | [4] -9.4% | [5] 8.25% | [6] -16%

CN(C)c1ccc(/C=N/NC=O)c(Cl)c1
inactive: [1] 0.15% | [2] 8.25% | [3] -0.6% | [4] 11.3% | [5] -0.65% | [6] -15.3%

CCCCCc1c2nc(c(CCCCC)c3ccc([nH]3)c(CCCCC)c3ccc([nH]3)c(CCCCC)c3nc1C=C3)C=C2
inactive: [1] 0.1% | [2] -11.8% | [3] -10.3% | [4] 23.1% | [5] -10.5% | [6] -15.6%

O=C(NC(=S)Nc1cccc2ccccc12)c1ccccc1F
inactive: [1] 30.9% | [2] 15.1% | [3] 37.1% | [4] 5.3% | [5] 44% | [6] 28.4%

C#CC1(c2ccccc2)OCCO1
inactive: [1] 21.9% | [2] 17.4% | [3] 16.3% | [4] 4.55% | [5] -13.2% | [6] 27.4%

COc1cc(C2C(C(=O)NCc3ccccc3)=C(C)NC(C)=C2C(=O)NCc2ccccc2)ccc1O
inactive: [1] -27.1% | [2] -11.1% | [3] -23.9% | [4] -3.9% | [5] -7% | [6] -21.2%
